In PubChem BioAssay one finds composite z-score and z-score data, which are given here for eight compounds.

For test [1], the system named is Wnt5a (protein binding on small-molecule microarray). Nature of the test: small molecules binding Wnt5a protein – biophysical, small-molecule microarray, 635/667 nm fluorescence, primary screen (AID 1142).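 Further: fluorescence read at 667 nm with signal to noise per printed feature.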 As to conditions: 635 nm fluorescence, higher = more signal.
Test [2] can be described thus: ATP-based viability of Huh7 replicon cells – cell-based, CellTiter-Glo luminescence, basal, 48 h, cytotoxicity control for HCV replication inhibitor project, primary screen (AID 1143).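 Further: Huh7 hepatoma cells carrying a hepatitis C replication reporter with no stimulus; test concentration not given here.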 The note with it: higher = more signal, called active from +8 up or from −8 down. On the technique in general: Replicon systems follow genome replication, usually without infectious particles.

Test [3] can be described thus: Pseudomonas biofilm growth suppression – PAO1 strain, BacTiter-Glo luminescence, LB-PBS, primary screen (AID 1144). The note with it: P. aeruginosa PAO1 biofilm, 12 h, higher = more signal.
Test [4] can be described thus: basal CRE-LacZ reporter activity in PC12 – cell-based, unstimulated, primary screen (AID 1145). As to conditions: no forskolin, luminescence, 4.5 h, higher = more signal, called active from +8 up or from −8 down.
A short description of test [5]: forskolin-driven CRE-LacZ activity in PC12 – cell-based, CRE-LacZ reporter, forskolin-stimulated, primary screen (AID 1146).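 Further: PC12 cells with 6xCRE LacZ reporter stimulated by forskolin 10 µM; beta-galactosidase reporter signal reflecting CREB driven transcription.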 As to conditions: luminescence, 4.5 h, higher = more signal, called active from +8 up or from −8 down.
For test [6], the target named is Streptavidin (Streptomyces avidinii) (UniProt P22629). In words: compounds binding control protein streptavidin – biophysical, small-molecule microarray, 635/667 nm fluorescence, artefact control for SMM compound annotation, primary screen (AID 1147).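 Further: signal reflects streptavidin binding to arrayed compounds as a control protein.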 As to conditions: higher = more signal.
Test [7] is described as follows: probe aInhba binding on compound microarray – biochemical, small-molecule microarray, 635/667 nm fluorescence, primary screen (AID 1148).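 Further: score merges 667nm spot fluorescence with signal-to-noise for antibody binding to printed compounds.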 The note with it: higher = more signal.
For test [8], the target named is Torsin-1A (Homo sapiens) (UniProt O14656). In words: TOR1A wild-type binding on microarray – cell lysate, small-molecule microarray, lysate, 635/667 nm, primary screen (AID 1149). As to conditions: COS7 hTOR1A-WT lysate, 635 nm fluorescence, higher = more signal.
Test [9] has the same target. In words: torsin A mutant lysate binding on microarrays – cell lysate, small-molecule microarray, COS7 lysate, 635/667 nm fluorescence, primary screen (AID 1150).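 Further: score pools 667 nm emission and signal to noise measuring lysate protein binding.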 As to conditions: COS7 hTOR1A mutant lysate, 635 nm fluorescence, higher = more signal.
Test [10] has as its system Sonic hedgehog protein (Shh). In words: Sonic hedgehog microarray binding compounds – biochemical, small-molecule microarray, 635/667 nm fluorescence, primary screen (AID 1151).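 Further: Shh protein binding to compounds spotted on small-molecule microarray slides; score combines spot fluorescence intensity with signal-to-noise across triplicate slides.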 As to conditions: 635 nm fluorescence, higher = more signal.
The nature of test [11]: optical density shifts of acrAB sulA E. coli – strain DRC41, OD650, 48 h, E. coli filamentation inducer project, primary screen (AID 1152).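 Further: E. coli MC1000 strain DRC41 lacking acrAB efflux pump and sulA.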 The note with it: higher = more signal, called active from +8 up or from −8 down.
A short description of test [12]: probe aLefty1 binding on compound microarray – biochemical, small-molecule microarray, 635/667 nm fluorescence, primary screen (AID 1153).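 Further: score merges spot fluorescence with signal-to-noise ratio from the scanned slide images.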 The note with it: higher = more signal.
Test [13] is described as follows: plasmodial surface anion channel blockers, osmotic lysis – cell-based, P. falciparum Indochina, OD700, 1 h, primary screen (AID 1154). The note with it: P. falciparum Indochina infected RBC osmotic lysis, higher = more signal, called active from +8 up or from −8 down.
Test [14] in a line: plasmodial surface anion channel blockers, osmotic lysis – cell-based, P. falciparum Indochina, OD700, 2 h, primary screen (AID 1155).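 Further: lysis reports solute entry through the parasite surface anion channel PSAC.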 As to conditions: P. falciparum Indochina infected erythrocytes, higher = more signal, called active from +8 up or from −8 down.
Test [15] in a line: changes in parasitized red cell lysis, either direction – P. falciparum Indochina, OD700, 3 h, PSAC antagonist project, primary screen (AID 1156). As to conditions: P. falciparum-infected erythrocytes, osmotic lysis, higher = more signal, called active from +8 up or from −8 down.
A short description of test [16]: plasmodial surface anion channel blockers, osmotic lysis – cell-based, P. falciparum Indochina, OD700, 18 h, primary screen (AID 1157). As to conditions: P. falciparum Indochina infected erythrocytes, osmotic lysis OD700, 18 h; higher = more signal, called active from +8 up or from −8 down.
Test [17] is described as follows: S6 kinase pathway phospho-S6 level changes – cell-based, A549, cytoblot, luminescence, serum-stimulated, primary screen (AID 1158).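 Further: serum-stimulated A549 lung adenocarcinoma cells; signal is phosphorylated S6 detected by cytoblot immunostaining with HRP secondary.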 As to conditions: 5 h, higher = more signal.
Test [18] addresses NADPH oxidase 2 (Homo sapiens) (UniProt P04839). In words: compounds shifting NOX2 Amplex Red fluorescence – cell-based, HEK293-NOX2, PMA-stimulated, NOX inhibitor project, primary screen (AID 1159). Further: test concentration not given here. The note with it: 45 min, higher = more signal, called active from +8 up or from −8 down.
The target in test [19] is NADPH oxidase 4 (Homo sapiens) (UniProt Q9NPH5). Nature of the test: compounds shifting NOX4 Amplex Red fluorescence – cell-based, HEK293-NOX4, tetracycline-induced, NOX inhibitor project, primary screen (AID 1160). As to conditions: HEK293-NOX4, Amplex Red H2O2 fluorescence, 45 min; higher = more signal, called active from +8 up or from −8 down.
Test [20] has as its target NADPH oxidase 5 (Homo sapiens) (UniProt Q96PH1). Nature of the test: compounds shifting NOX5 Amplex Red fluorescence – cell-based, HEK293-NOX5, NOX inhibitor project, primary screen (AID 1161). The note with it: HEK293-NOX5, ionomycin, 45 min, higher = more signal.

Structures are written as SMILES. Activity calls are given as the source filed them. Unless noted, how the calls were made is not given here.

Sequence of NADPH oxidase 5 (Homo sapiens) (Q96PH1 whole entry, looked up): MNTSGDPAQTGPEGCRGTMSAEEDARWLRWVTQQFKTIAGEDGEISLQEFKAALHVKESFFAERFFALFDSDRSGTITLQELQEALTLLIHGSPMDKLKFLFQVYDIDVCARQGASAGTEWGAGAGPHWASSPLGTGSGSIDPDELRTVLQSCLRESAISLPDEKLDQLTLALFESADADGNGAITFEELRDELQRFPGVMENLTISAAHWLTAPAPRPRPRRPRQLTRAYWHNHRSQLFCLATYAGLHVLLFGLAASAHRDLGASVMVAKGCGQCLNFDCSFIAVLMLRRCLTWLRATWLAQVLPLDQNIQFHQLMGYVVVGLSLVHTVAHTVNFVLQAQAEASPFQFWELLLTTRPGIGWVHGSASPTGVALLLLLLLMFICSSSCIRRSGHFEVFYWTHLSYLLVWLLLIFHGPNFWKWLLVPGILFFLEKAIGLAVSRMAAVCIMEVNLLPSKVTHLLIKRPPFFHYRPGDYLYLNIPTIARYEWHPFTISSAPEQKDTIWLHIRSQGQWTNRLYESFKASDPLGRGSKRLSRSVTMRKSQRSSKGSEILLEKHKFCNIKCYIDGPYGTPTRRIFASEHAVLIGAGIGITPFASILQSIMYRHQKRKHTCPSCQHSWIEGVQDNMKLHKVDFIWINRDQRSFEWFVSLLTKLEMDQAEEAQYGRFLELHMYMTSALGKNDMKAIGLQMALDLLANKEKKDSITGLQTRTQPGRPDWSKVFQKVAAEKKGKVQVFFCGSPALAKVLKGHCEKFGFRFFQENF
Sequence of Streptavidin (Streptomyces avidinii) (P22629 whole entry, looked up): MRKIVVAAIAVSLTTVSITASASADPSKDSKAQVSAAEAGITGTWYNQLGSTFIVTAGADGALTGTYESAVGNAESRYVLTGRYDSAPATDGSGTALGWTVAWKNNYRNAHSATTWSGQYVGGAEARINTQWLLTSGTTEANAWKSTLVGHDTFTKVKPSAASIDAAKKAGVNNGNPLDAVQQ
Sequence of Torsin-1A (Homo sapiens) (O14656 whole entry, looked up): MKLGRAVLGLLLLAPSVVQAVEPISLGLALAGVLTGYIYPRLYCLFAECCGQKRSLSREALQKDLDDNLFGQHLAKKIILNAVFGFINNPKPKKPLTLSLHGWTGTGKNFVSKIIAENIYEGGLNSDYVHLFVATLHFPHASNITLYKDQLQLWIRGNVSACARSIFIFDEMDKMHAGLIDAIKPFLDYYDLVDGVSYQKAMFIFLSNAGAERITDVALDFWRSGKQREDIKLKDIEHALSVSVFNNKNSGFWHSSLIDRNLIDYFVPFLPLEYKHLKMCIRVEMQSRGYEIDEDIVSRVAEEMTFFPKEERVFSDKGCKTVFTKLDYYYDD
Sequence of NADPH oxidase 4 (Homo sapiens) (Q9NPH5 whole entry, looked up): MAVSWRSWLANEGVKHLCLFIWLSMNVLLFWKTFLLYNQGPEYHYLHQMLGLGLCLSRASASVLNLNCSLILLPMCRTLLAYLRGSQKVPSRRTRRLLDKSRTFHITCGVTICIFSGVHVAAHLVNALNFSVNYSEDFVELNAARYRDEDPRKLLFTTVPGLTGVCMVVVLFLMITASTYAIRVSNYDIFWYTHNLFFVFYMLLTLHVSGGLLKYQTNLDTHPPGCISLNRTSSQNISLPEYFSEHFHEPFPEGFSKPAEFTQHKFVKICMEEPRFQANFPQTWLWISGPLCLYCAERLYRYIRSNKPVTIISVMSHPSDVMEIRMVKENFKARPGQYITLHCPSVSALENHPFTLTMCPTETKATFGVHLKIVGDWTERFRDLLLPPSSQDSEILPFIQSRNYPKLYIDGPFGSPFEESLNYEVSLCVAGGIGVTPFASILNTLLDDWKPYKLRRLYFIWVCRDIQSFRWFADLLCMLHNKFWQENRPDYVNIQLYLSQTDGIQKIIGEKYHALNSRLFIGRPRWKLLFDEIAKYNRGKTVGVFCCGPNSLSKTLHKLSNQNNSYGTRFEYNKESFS
Sequence of NADPH oxidase 2 (Homo sapiens) (P04839 whole entry, looked up): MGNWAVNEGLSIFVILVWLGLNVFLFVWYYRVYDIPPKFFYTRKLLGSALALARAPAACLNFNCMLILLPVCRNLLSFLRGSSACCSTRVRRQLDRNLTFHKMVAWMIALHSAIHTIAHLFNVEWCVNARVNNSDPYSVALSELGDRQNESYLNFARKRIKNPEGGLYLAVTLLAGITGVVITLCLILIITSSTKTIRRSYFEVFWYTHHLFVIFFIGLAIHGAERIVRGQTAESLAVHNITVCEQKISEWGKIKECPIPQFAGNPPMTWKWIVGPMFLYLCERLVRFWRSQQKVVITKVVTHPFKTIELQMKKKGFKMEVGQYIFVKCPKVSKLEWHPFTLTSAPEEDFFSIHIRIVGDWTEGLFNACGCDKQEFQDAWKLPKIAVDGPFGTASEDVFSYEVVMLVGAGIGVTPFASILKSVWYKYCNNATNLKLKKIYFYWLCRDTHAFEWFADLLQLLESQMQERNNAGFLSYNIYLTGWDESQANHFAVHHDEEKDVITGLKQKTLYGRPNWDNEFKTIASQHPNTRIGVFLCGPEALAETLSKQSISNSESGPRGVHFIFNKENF

For the compound `C=CCC(OC(C)=O)[C@@H]1[C@@H](N(Cc2cccc3ccccc23)C(=O)Cc2ccc(F)cc2)c2cc(OCCCO)ccc2N1C(=O)Cc1ccc(OC)cc1` (stereo not given in full), the composite z-score in test [1] is -0.0124; in test [6] it was 0.227; in test [7], -0.102; with Torsin-1A (Homo sapiens) [8], -0.149; with Torsin-1A (Homo sapiens) [9] it was -0.137; in test [10], 0.309. Also, the composite z-score in test [12] stood at 0.0789. Moreover, the z-score is -0.627 (inactive) in test [2]; -0.945 (inactive) in [3]; -0.579 (inactive) in test [4]; -0.374 (inactive) in test [5]; 1.44 (inactive) in test [11]; 0.922 (inactive) in [13]. In addition, the z-score in test [14] is -0.262 (inactive); in test [15] it was -0.0628 (inactive); in test [16], -0.545 (inactive); in [17], 1.36; in [18], -0.973 (inactive); in test [19] it was 0.113 (inactive). Moreover, the z-score in test [20] came out at 0.743.

For the compound `NCCCCCCNC(=O)[C@H]1C[C@H]2C(=O)N3CCC[C@H]3C(=O)N2[C@H]1c1ccc(O)cc1`, the composite z-score in test [1] turned out to be 0.214; in test [6], 0.0381; in test [7] it was 0.0047; with Torsin-1A (Homo sapiens) [8], 0.624; with Torsin-1A (Homo sapiens) [9], 0.553; in test [10], 1.86. In [12], this compound showed a composite z-score of -0.19. For the same compound, the z-score was -0.734 (inactive) in test [2]; 0.131 (inactive) in test [3]; 0.0084 (inactive) in test [4]; -0.27 (inactive) in [5]; -0.247 (inactive) in test [11]; 1.55 (inactive) in test [13]. Besides, the z-score in [14] was 0.507 (inactive); in [15], 0.403 (inactive); in test [16], 0.253 (inactive); in test [17], 0.648; in test [18] it was -0.019 (inactive); in test [19], 0.901 (inactive). In addition, the z-score in test [20] came to 0.386.

In the case of `COC(=O)C(CC#Cc1ccc2c(c1)[C@]1(C(=O)N2)[C@H](c2ccc(O)cc2)N2[C@H](c3ccccc3)[C@H](c3ccccc3)OC(=O)[C@H]2[C@@H]1C(N)=O)C(=O)OC`, the composite z-score in test [1] was -0.206; in test [6], -1.42; in [7] it was -0.153; with Torsin-1A (Homo sapiens) [8], -1.15; in the test with Torsin-1A (Homo sapiens) [9], -0.491; in test [10], -0.907. Also, the composite z-score in test [12] is -0.216. The z-score in test [2] was -1.94 (inactive); in test [3], -1.56 (inactive); in [4], 0.212 (inactive); in test [5] it was -0.615 (inactive); in [11], 2.05 (inactive); in test [13] it was 1.09 (inactive). Besides, the z-score in [14] was 1.58 (inactive); in [15], 0.6 (inactive); in test [16], 1.3 (inactive); in test [17], 1.39; in [18], 0.222 (inactive); in test [19] it was 0.356 (inactive). For the same compound, in test [20], the z-score is -0.453.

For the compound `C=C(COC)C(=O)CC[C@H](OC(=O)c1ccccc1-c1ccccc1C(=O)O)c1ccc(OCCO)cc1`, the composite z-score in [1] was 0.314; in test [6], -0.237; in test [7], 0.0906; with Torsin-1A (Homo sapiens) [8], 2.29; in the test with Torsin-1A (Homo sapiens) [9] it was 0.383; in test [10], 1.81. The compound further had a composite z-score in test [12] of 0.134. The z-score in test [2] is -0.0319 (inactive); in test [3] it was -0.623 (inactive); in [4] it was 2.19 (inactive); in test [5], -0.42 (inactive); in [11] it was 0.146 (inactive); in test [13], 10.5 (active). Also, the z-score in [14] is 1.72 (inactive); in test [15], 2 (inactive); in [16] it was 0.626 (inactive); in test [17], -0.0494; in test [18] it was 0.00741 (inactive); in test [19] it was -0.221 (inactive). Moreover, in test [20], the z-score is -1.8.

In the case of `[N-]=[N+]=NCc1ccccc1C[C@]1(C(=O)NCCN2CCOCC2)N=C(c2ccc(OCCCO)cc2)O[C@H]1c1ccccc1`, the composite z-score in test [1] is 0.461; in test [6] it was -0.0127; in test [7], 0.364; with Torsin-1A (Homo sapiens) [8], 1.39; with Torsin-1A (Homo sapiens) [9], 0.531; in [10] it was 1.1. Moreover, in test [12], the composite z-score turned out to be 0.428. In addition, the z-score is -4.59 (inactive) in test [2]; -1.63 (inactive) in [3]; 1.11 (inactive) in test [4]; -0.838 (inactive) in test [5]; 0.158 (inactive) in test [11]; 12.7 (active) in test [13]. Further, the z-score in test [14] is 1.83 (inactive); in test [15], 1.14 (inactive); in [16], 1.11 (inactive); in [17] it was 0.378; in [18] it was -1.77 (inactive); in [19], -0.0953 (inactive). Moreover, the z-score in [20] is -1.19.

Turning to `COCCCNC(=O)[C@@H]1c2ccccc2C(=O)N(c2ccc(C)cn2)[C@H]1c1ccc(CO)cc1`, the composite z-score is -1.53 in [1]; -1.6 in [6]; -0.159 in test [7]; -2.83 with Torsin-1A (Homo sapiens) [8]; -2.65 in the test with Torsin-1A (Homo sapiens) [9]; -1.2 in test [10]. This compound had a composite z-score in [12] of -0.0984. Also, the z-score in test [2] was -0.17 (inactive); in test [3], -0.894 (inactive); in test [4], -0.374 (inactive); in test [5], -0.563 (inactive); in test [11] it was -0.889 (inactive); in [13] it was 1.21 (inactive). The z-score was -0.205 (inactive) in [14]; 1.74 (inactive) in [15]; 0.205 (inactive) in test [16]; -0.112 in [17]; 0.837 (inactive) in test [18]; -0.797 (inactive) in [19]. Moreover, the z-score in test [20] was -0.00783.

As to `CCOC(=O)C[C@H]1[C@H](OC(=O)Cc2ccc3c(c2)OCO3)[C@@H](NC(=O)c2ccccc2)c2cc(OCCCO)ccc2N1C(=O)c1ccccc1`, the composite z-score in test [1] is -0.0373; in test [6], 0.243; in test [7], -0.128; with Torsin-1A (Homo sapiens) [8] it was 0.0229; with Torsin-1A (Homo sapiens) [9], 0.403; in [10], 0.85. The composite z-score in test [12] is -0.103. Moreover, the z-score is -0.363 (inactive) in test [2]; -0.669 (inactive) in test [3]; 0.512 (inactive) in test [4]; 0.484 (inactive) in test [5]; 1.7 (inactive) in test [11]; 1.05 (inactive) in test [13]. Further, the z-score in test [14] was 0.396 (inactive); in test [15], -0.707 (inactive); in [16], -0.281 (inactive); in test [17], 0.149; in [18] it was 0.366 (inactive); in [19], 0.759 (inactive). Also, the z-score in test [20] was 0.322.

For `COCCOC(=O)N1C(=O)[C@@]2(c3ccccc31)[C@H](c1ccc(OCCO)cc1)N1[C@H](c3ccccc3)[C@H](c3ccccc3)OC(=O)[C@H]1[C@@H]2C(=O)NC[C@H](O)c1ccccc1`, the composite z-score in test [1] was 0.385; in test [6] it was 0.258; in test [7], 0.268; with Torsin-1A (Homo sapiens) [8], 1.19; with Torsin-1A (Homo sapiens) [9], 0.662; in [10], 2.04. The same compound had a composite z-score in test [12] of 0.643. The z-score is -1.49 (inactive) in test [2]; 0.109 (inactive) in [3]; 0.891 (inactive) in [4]; 10.1 (active) in [5]; -0.769 (inactive) in test [11]; 7.9 (inactive) in [13]. Also, the z-score in test [14] was 1.94 (inactive); in test [15], 0.0925 (inactive); in test [16], 0.728 (inactive); in [17], -0.575; in test [18], 1.28 (inactive); in test [19] it was 0.989 (inactive). For the same compound, the z-score in test [20] is 0.894.
